{"source": "PubChem BioAssay AID485275", "about": "(NMMLSC, 2010)", "note": "Hit rate of the full screen: of about 330,000 compounds, about 1,400 (0.42%) were called active. This is one part of a sample in which actives are shown more often than they occur.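 Rule for the calls: active = plate passing quality check with inhibition over a set limit, or well fluorescence over plate mean plus 4 SD; inactive = the rest.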", "data": [{"assay": "antifungal drug efflux pump blockers, triplex strains – S. cerevisiae, Nile Red, multiplex, primary screen (AID 485275);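 note: Nile Red retained in pooled yeast measured as flow cytometry median fluorescence; 0% = buffer negative control and 100% = Enniatin B positive control; higher means more Nile Red kept so more efflux inhibition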", "details": "S. cerevisiae Candida pump triplex, at 10 µM, hits give high values", "values": [{"smiles": "COc1cccc(NC(=O)CN(C)C(=O)Cc2ccc(Cl)cc2Cl)c1", "inhibition": "-0.07% (inactive)"}, {"smiles": "O=C(NCc1nnc(SCC(=O)N2CCCCCC2)o1)c1ccc(F)cc1", "inhibition": "-0.18% (inactive)"}, {"smiles": "Nc1ccc(N=Nc2ccccc2Cl)c(N)n1", "inhibition": "0.15% (inactive)"}, {"smiles": "COc1ccc(S(=O)(=O)N2CCOC2CNC(=O)C(=O)NCc2ccc(F)cc2)cc1", "note": "(centres undefined)", "inhibition": "5.66% (active)"}, {"smiles": "O=C(CSc1nnc(-c2cccnc2)n1Cc1ccco1)c1ccc(Cl)c(Cl)c1", "inhibition": "0.84% (active)"}, {"smiles": "CC(=C/c1ccccc1)/C=N/NC(=O)c1cc(C)oc1C", "inhibition": "0.06% (inactive)"}, {"smiles": "CCCN1CNC(=S)N(CCc2ccccc2)C1", "inhibition": "-0.07% (inactive)"}, {"smiles": "COc1ccc(/C=C/C(=O)OCC(=O)Nc2cccc(Oc3ccccc3)c2)c(OC)c1", "inhibition": "-0.02% (inactive)"}, {"smiles": "Cc1noc(C)c1S(=O)(=O)N(C)C[C@H]1Oc2c(NC(=O)Nc3ccc4c(c3)OCO4)cccc2C(=O)N([C@H](C)CO)C[C@@H]1C", "inhibition": "0.73% (inactive)"}, {"smiles": "O=C(NCCc1ccccn1)c1cc(-c2ccc(Cl)cc2)nc2ccccc12", "inhibition": "0.18% (inactive)"}, {"smiles": "O=C(CN(c1cccc(Cl)c1)S(=O)(=O)c1ccccc1)NN=C1CCCC1", "inhibition": "0.07% (inactive)"}, {"smiles": "O=C(CN1C(=O)c2cccnc2Oc2ccc(Cl)cc21)NCCc1ccccc1", "inhibition": "-0.23% (inactive)"}, {"smiles": "CC[n+]1cc(C)ccc1/C=C/c1ccc(N(C)C)cc1", "inhibition": "5.98% (active)"}, {"smiles": "CCOc1ccc(NC(=O)CN(C)C(=O)COc2cccc(CC)c2)cc1OCC", "inhibition": "0.06% (inactive)"}, {"smiles": "COc1ccccc1/C=C/C=N/n1c(-c2ccc(Cl)cc2Cl)n[nH]c1=S", "inhibition": "0.42% (active)"}, {"smiles": "Cc1cc(N(C)C)cc(C)[n+]1[O-]", "inhibition": "-0.18% (inactive)"}, {"smiles": "COc1ccc(C(=O)C2CCCN(Cc3ccc4nonc4c3)C2)c(C)c1", "note": "(centres undefined)", "inhibition": "0.05% (inactive)"}, {"smiles": "CC1(C(=O)NNC(=S)NCC2CCCO2)CC1(Cl)Cl", "note": "(centres undefined)", "inhibition": "-0.05% (inactive)"}, {"smiles": "O=C(/C=C/c1ccc([N+](=O)[O-])cc1)NCCSCc1ccco1", "inhibition": "0.15% (inactive)"}, {"smiles": "COc1cccc(OC)c1C(=O)Nc1sc2c(c1C(N)=O)CCCC2", "inhibition": "-0.23% (inactive)"}, {"smiles": "COC(C(=O)Nc1ccc(C(C)=O)cc1)c1ccccc1", "note": "(centres undefined)", "inhibition": "-0.08% (inactive)"}, {"smiles": "NC(=O)C1CCN(CC(O)CSc2ccc(F)cc2)CC1", "note": "(centres undefined)", "inhibition": "-0.06% (inactive)"}, {"smiles": "CCn1c(/C=C/c2ccc([N+](=O)[O-])o2)nc2ccccc2c1=O", "inhibition": "1.26% (active)"}, {"smiles": "C/C(=C\\c1ccco1)CN1CCC(N2CCC(C(=O)N3CCOCC3)CC2)CC1", "inhibition": "-0.13% (inactive)"}, {"smiles": "Cc1nnc(SCC(=O)NC(=O)NC2CCCC2)n1N", "inhibition": "0.12% (inactive)"}, {"smiles": "CN(C)S(=O)(=O)c1cc(C(=O)Nc2ccn(C)n2)c(Cl)cc1Cl", "inhibition": "52.3% (active)"}, {"smiles": "CC1CCc2c(sc(NC(=O)c3ccc(Cn4cc(Br)cn4)o3)c2C(N)=O)C1", "note": "(centres undefined)", "inhibition": "0.29% (active)"}, {"smiles": "COc1cc(Cl)c(C)cc1NC(=O)CSc1nnc(-c2cccnc2)n1Cc1ccco1", "inhibition": "0.03% (inactive)"}, {"smiles": "CCOC(=O)CNC(=O)CSc1nnnn1-c1cc(C)ccc1C", "inhibition": "0.92% (active)"}, {"smiles": "CC(C)C(=O)N1CCN(c2nc(-c3ccccc3)c3c(c2C#N)CC(C)(C)OC3)CC1", "inhibition": "-0.13% (inactive)"}, {"smiles": "O=C(COc1ccccc1F)NNC(=O)c1cc(Br)ccc1Cl", "inhibition": "0.03% (inactive)"}, {"smiles": "O=C(OCc1ccc(-c2ccccc2)cc1)c1cccc(O)c1", "inhibition": "20.2% (active)"}, {"smiles": "CCOc1ccccc1/C=c1\\sc2nc(-c3ccco3)nn2c1=O", "inhibition": "3.16% (active)"}, {"smiles": "CC(=O)N1c2ccc(S(=O)(=O)N3CCC(C(=O)N4CCN(c5ccccc5)CC4)CC3)cc2CC1C", "note": "(centres undefined)", "inhibition": "-0.03% (inactive)"}, {"smiles": "Cc1ccc(C(=O)COC(=O)CCN2C(=O)C3C4CCC(C4)C3C2=O)cc1C", "note": "(centres undefined)", "inhibition": "-0.13% (inactive)"}, {"smiles": "Cc1c(CCO)sc[n+]1CC(=O)OC12CC3CC(CC(C3)C1)C2", "inhibition": "-0.46% (inactive)"}, {"smiles": "CCOC(OCC)c1ccc(/C=C\\c2nccc(N)n2)cc1", "inhibition": "-0.05% (inactive)"}, {"smiles": "Cc1cccc(-n2c(C)cc(/C=N\\NC(=O)c3cccs3)c2C)c1", "inhibition": "-0.56% (inactive)"}, {"smiles": "CCOC(=O)C1CCN(C(c2cc3cc(C)cc(C)c3[nH]c2=O)c2nnnn2C2CCCCC2)CC1", "note": "(centres undefined)", "inhibition": "0.07% (inactive)"}, {"smiles": "O=C(CCC(=O)N1CCCC1)Nc1ccc([N+](=O)[O-])cc1", "inhibition": "0.32% (inactive)"}, {"smiles": "O=C(NCCC1CCCCN1S(=O)(=O)c1cccs1)C(=O)Nc1ccc(F)cc1F", "note": "(centres undefined)", "inhibition": "0.02% (inactive)"}, {"smiles": "Clc1cccc(-c2nc3nc4ccccc4nc3n2Cc2ccco2)c1", "inhibition": "-0.17% (inactive)"}, {"smiles": "O=C(CSc1nnc(-c2cnccn2)n1Cc1ccco1)c1ccc(Cl)c(Cl)c1", "inhibition": "-0.1% (inactive)"}, {"smiles": "Cc1ccc(C(=O)NC(=S)Nc2ccc(N3CCOCC3)cc2)cc1", "inhibition": "0% (inactive)"}, {"smiles": "Cc1ccc(C(=O)NCC(c2cccs2)N(C)C)cc1S(=O)(=O)N1CCOCC1", "note": "(centres undefined)", "inhibition": "0.37% (inactive)"}, {"smiles": "CCCc1ccc(OCC(O)CN2CCN(C(=O)OCC)CC2)cc1", "note": "(centres undefined)", "inhibition": "0.15% (inactive)"}, {"smiles": "COc1cc(CNc2ncn[nH]2)ccc1OCc1ccccc1C", "inhibition": "0.06% (inactive)"}, {"smiles": "O=C(CC(=O)N/N=C\\c1cccc(Cl)c1Cl)NCc1ccccc1", "inhibition": "0.27% (inactive)"}, {"smiles": "O=c1oc2ccccc2c(NC2CCCCC2)c1NS(=O)(=O)c1ccc(Cl)cc1", "inhibition": "-0.01% (inactive)"}, {"smiles": "Cc1ccc(C(=O)Nc2ccccc2-c2ccccc2)cc1S(=O)(=O)Nc1ccccc1", "inhibition": "0.01% (inactive)"}, {"smiles": "COc1ccccc1NC(=O)C1CCCN1S(=O)(=O)c1ccc(Cl)cc1", "note": "(centres undefined)", "inhibition": "0.94% (active)"}, {"smiles": "CSc1cccc(NC(=O)C2CCCN2S(=O)(=O)c2ccc3c(c2)CCC(=O)N3)c1", "note": "(centres undefined)", "inhibition": "0.16% (inactive)"}, {"smiles": "CCn1c(SCC(=O)N/N=C/c2ccccc2OCC(=O)O)nnc1-c1ccc(C(C)(C)C)cc1", "inhibition": "0.05% (inactive)"}, {"smiles": "CCCCOc1ccc(C(=O)NCC(=O)OCC(=O)c2c(N)n(C)c(=O)n(C)c2=O)cc1", "inhibition": "0.65% (active)"}, {"smiles": "O=C(CN1C2CCC1CC(NC(=O)C1CC1)C2)NCc1ccccc1", "note": "(centres undefined)", "inhibition": "-0.03% (inactive)"}, {"smiles": "Cc1c(C(=O)NCCN2C(=O)S/C(=C\\c3cccs3)C2=O)cccc1[N+](=O)[O-]", "inhibition": "0.33% (inactive)"}, {"smiles": "CCCn1nc(C(=O)NNC(=O)CCOc2ccccc2OCC)c2ccccc2c1=O", "inhibition": "-0.08% (inactive)"}, {"smiles": "CN1CCN(Cc2c(C(=O)N3CCc4ccccc4C3)nc3ccc(Cl)cn23)CC1", "inhibition": "0.16% (inactive)"}, {"smiles": "[2H]C(CCOS(N)(=O)=O)c1ccccc1", "note": "(centres undefined)", "inhibition": "-0.09% (inactive)"}, {"smiles": "COCCCN1C(=O)C(=O)/C(=C(/O)c2ccc3c(c2)CC(C)O3)C1c1cccnc1", "note": "(centres undefined)", "inhibition": "0.03% (inactive)"}, {"smiles": "CCCCN1C(=O)/C(=C2/C=CC=CN2C)SC1=S", "inhibition": "0.04% (inactive)"}, {"smiles": "O=C(OCc1ccc(Br)cc1)c1cccc(-c2nnc(-c3ccccc3)o2)c1", "inhibition": "0.06% (inactive)"}, {"smiles": "O=C(O)c1ccccc1-c1ccccc1C(=O)Nc1ccccc1Br", "inhibition": "-0.16% (inactive)"}, {"smiles": "Cc1ccccc1OCC(=O)Nc1nc(C)c(C(=O)N(C)C)s1", "inhibition": "-0.09% (inactive)"}, {"smiles": "CCCCC(NS(=O)(=O)c1ccc(C)cc1)C(=O)Oc1ccc2c3c(c(=O)oc2c1)CCC3", "note": "(centres undefined)", "inhibition": "0.09% (inactive)"}, {"smiles": "Cc1cc(-c2ccc(S(=O)(=O)N3CCc4ccccc4C3)s2)on1", "inhibition": "-0.2% (inactive)"}, {"smiles": "COc1cccc(NC(=O)CN(C)C(=O)/C=C/c2cc(OC)ccc2OC)c1", "inhibition": "15.2% (active)"}, {"smiles": "Cc1c(CCOC(=O)CC23CC4CC(CC(C)(C4)C2)C3)sc[n+]1Cc1ccc([N+](=O)[O-])cc1", "inhibition": "0.61% (active)"}, {"smiles": "Fc1cnc(N2CCOCC2)nc1NCc1ccccc1", "inhibition": "-0.13% (inactive)"}, {"smiles": "CC(C)(C)C1CCC(=NNC(=O)c2cc(-c3ccccc3)n[nH]2)CC1", "note": "(centres undefined)", "inhibition": "0.31% (inactive)"}, {"smiles": "COc1ccccc1-c1sc2ccccc2c1-c1ccc(C(C)=O)cc1", "inhibition": "-0.1% (inactive)"}, {"smiles": "COc1ccccc1/C=N/N1CCN(Cc2ccccc2Cl)CC1", "inhibition": "-0.11% (inactive)"}, {"smiles": "O=C(COC(=O)COc1cc(Cl)c(Cl)cc1Cl)NC1CC1", "inhibition": "0.12% (inactive)"}, {"smiles": "O=C(CCN1C(=O)C2C3C=CC(C3)C2C1=O)Oc1ccc2ccccc2c1", "note": "(centres undefined)", "inhibition": "0.01% (inactive)"}, {"smiles": "CCOC(=O)c1[nH]ncc1CN1CCCC(C(=O)c2ccc(OC)cc2C)C1", "note": "(centres undefined)", "inhibition": "0.25% (inactive)"}, {"smiles": "Cc1ccc(-c2nn(-c3ccc(F)cc3)cc2C(=O)NCC(c2cccs2)N2CCOCC2)cc1", "note": "(centres undefined)", "inhibition": "0.02% (inactive)"}, {"smiles": "CCC(=O)Nc1ccc(S(=O)(=O)Nc2c(NC)c3ccccc3oc2=O)cc1", "inhibition": "0.02% (inactive)"}, {"smiles": "Cc1cccc(-n2c(N)c(C(=O)N3CCN(C)CC3)sc2=S)c1", "inhibition": "-0.2% (inactive)"}, {"smiles": "CSCCC(NC(=O)COc1ccccc1)C(=O)OCC(=O)c1cc2ccccc2o1", "note": "(centres undefined)", "inhibition": "-0.18% (inactive)"}, {"smiles": "COc1ccc(C(=O)C2CCCN(Cc3cccn3-c3ccccn3)C2)c(C)c1", "note": "(centres undefined)", "inhibition": "0.98% (active)"}, {"smiles": "Cn1nc(C(C)(C)C)c(NC(=O)c2sccc2Cl)c1C(C)(C)C", "inhibition": "0.22% (inactive)"}, {"smiles": "CCc1ccc(NC(=O)Cn2ncn3c(cc4ccccc43)c2=O)cc1", "inhibition": "0.97% (active)"}, {"smiles": "Nc1nc(O)c(CC(=O)O)s1", "inhibition": "0.36% (inactive)"}, {"smiles": "CCOc1ccc(CCNC(=O)Nc2ccccc2)cc1OCC", "inhibition": "-0.23% (inactive)"}, {"smiles": "O=C(NCc1ccncc1)C(=O)NCC1OCCN1S(=O)(=O)c1ccc(Br)cc1", "note": "(centres undefined)", "inhibition": "0.06% (inactive)"}, {"smiles": "O=C(COC(=O)Cn1cnc2ccccc2c1=O)NCc1ccccc1Cl", "inhibition": "0.17% (inactive)"}, {"smiles": "Nc1ccc2nc3c(=O)[nH]c(=S)[nH]c3nc2c1", "inhibition": "0.97% (active)"}, {"smiles": "C/C(N)=C(/C#N)C(=O)COC(=O)c1cc(-c2cccc(Br)c2)nc2ccccc12", "inhibition": "37.8% (active)"}, {"smiles": "Fc1ccccc1/C=N/n1c(-c2cccnc2)n[nH]c1=S", "inhibition": "-0.01% (inactive)"}, {"smiles": "CC12CCC(C(=O)N(NC(=O)c3ccccc3O)C1=O)C2(C)C", "note": "(centres undefined)", "inhibition": "-0.08% (inactive)"}, {"smiles": "S=c1[nH]nc(-c2ccncc2)n1/N=C/c1ccccc1Cl", "inhibition": "0.13% (inactive)"}, {"smiles": "O=C(CCc1c[nH]c2ccccc12)NCCOc1ccccc1", "inhibition": "-0.08% (inactive)"}, {"smiles": "Cc1ccc(N=C2NC(=O)/C(=C/C=C/c3ccco3)S2)cc1C", "inhibition": "2.76% (active)"}, {"smiles": "CC12CCC(C(=O)N(c3cccc(Cl)c3)C1=O)C2(C)C", "note": "(centres undefined)", "inhibition": "10.2% (active)"}]}]}
